Screening data (PubChem)
L3MBTL1 block – qHTS Assay for the Inhibitors of L3MBTL1 | AlphaScreen L3MBTL1–H3K9me1 peptide binding | Potency, µM (doses to about 57.1 µM), most hits filed as inhibitors | 230,000 compounds, 0.66% hits; further: nearly all actives have a fitted effect of over 60% in size
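AlphaScreen proximity signal between nickel-chelate acceptor and streptavidin donor beads (final 10 ug/mL) reports binding of 50 nM L3MBTL1 to 75 nM biotin-H3 K9me1 peptide; complex incubated with compounds 30 min at room temperature; cefsulodin titration as control.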
BAZ2B block – qHTS Assay for Inhibitors of BAZ2B. Bromodomain adjacent to zinc finger domain protein 2B (Homo sapiens), Q9UIF8. AlphaScreen BAZ2B-H3K14Ac peptide displacement. Potency, µM (doses to about 114 µM), actives largely listed as inhibitors. 360,000 compounds, 4.4% hits. AID 504333, 2011; further: nearly all actives have a fitted effect of over 60% in size
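Complex of BAZ2B and biotin-H3K14Ac (50 nM apiece) forms over 30 min at RT, then faces library compounds up to 110 uM for another 30 min; AlphaScreen beads added, 20 min dark incubation, luminescence read.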
PI5P4Ka inh – qHTS for Inhibitors of phosphatidylinositol 5-phosphate 4-kinase (PI5P4K) | Phosphatidylinositol 5-phosphate 4-kinase type-2 alpha (Homo sapiens), P48426 | PI5P4Kalpha enzyme, ADP-Glo luminescence, 60 min; hits give low values | max response, % | 330,000 compounds, 1.2% hits; active means max response of -50% or lower; inconclusive means between -30% and -50%; inactive means -30% or higher; further: value at the top dose of about 77 µM
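ADP-Glo luminescence end-point read after a 60 min room-temperature kinase reaction of PI5P4Kalpha plus substrate, initiated with ATP at 5 microM final. Buffer: 0.038 M HEPES pH 7.4, EGTA, 0.1% CHAPS, 5% DMSO.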
G9a block – qHTS Assay for Inhibitors of Histone Lysine Methyltransferase G9a; 350,000 compounds, 8.8% hits; Potency, µM (top dose mostly 102 µM), most hits filed as inhibitors; G9a H3K9 monomethylation, AlphaScreen, 2 h; Histone-lysine N-methyltransferase EHMT2 (Homo sapiens), Q96KQ7; AID 504332, 2011; further: nearly all actives have a fitted effect of over 75% in size
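Compounds were preincubated with 20 nM G9a for 15 min, after which biotinylated H3K9 peptide (500 nM) and SAM (20 uM) started a 2 h room-temperature reaction. Monomethylated product was quantified by antibody-based AlphaScreen chemiluminescence.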
JMJD2A Tudor inh – qHTS Assay for Inhibitors of JMJD2A-Tudor Domain. Potency, µM (doses to about 114 µM), most hits filed as inhibitors. 390,000 compounds, 4.4% hits. AlphaScreen JMJD2A-Tudor / H3K4me3 peptide binding. Lysine-specific demethylase 4A (Homo sapiens), O75164; further: nearly all actives have a fitted effect of over 50% in size
HP1b binding inh – HTS for Inhibitors of HP1-beta Chromodomain Interactions with Methylated Histone Tails | Chromobox protein homolog 1 (Homo sapiens), P83916 | Potency, µM (doses to about 114 µM), most hits filed as inhibitors | AlphaScreen HP1-beta / biotin-H3K9me3 peptide binding | AID 540317, 2011 | 390,000 compounds, 0.56% hits; further: nearly all actives have a fitted effect of over 70% in size
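HP1-beta protein (50 nM final) preincubated 30 min at room temperature with biotinylated H3(1-18)K9me3 peptide (50 nM) in PBS pH 7.4, 0.01% Tween-20, then compound added for 30 min. AlphaScreen streptavidin donor/nickel chelate acceptor beads (10 ug/mL final), 30 min dark, luminescence read.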
A number is an active result; [ ] = remark or other dose. An excerpt weighted towards active compounds, which were near 11% of everything screened. Unless noted, the call rests on the fitted dose curve; in most records, active means well fitted inhibition curve with a large enough effect; inconclusive means small, poorly fitted or top-dose-only effect; inactive means no such curve, though single readings can be large or run the other way.

Screening O=C(CNCc1ccc(Cl)cc1)Nc1ccc(C(=O)N2CCCCCC2)cc1 returned BAZ2B block 50µM, PI5P4Ka inh inactive, G9a block 7.9µM, JMJD2A Tudor inh 3.5µM and HP1b binding inh inconclusive.
Cc1nc2ccccc2c(=O)n1/N=C/c1ccccc1F was read as BAZ2B block inactive, PI5P4Ka inh inactive, G9a block inactive, JMJD2A Tudor inh inactive and HP1b binding inh inactive.
`CC[N+]1(C)CCC(O)(/C=C/c2ccccc2)C(C(=O)/C=C/c2ccccc2)C1` (centres undefined) gave PI5P4Ka inh inactive, JMJD2A Tudor inh 39.8µM and HP1b binding inh 70.8µM.
Screening COC1(OC)N=C(N)C2(C#N)C(c3ccc4c(c3)OCO4)C12C#N (centres undefined) returned L3MBTL1 block inactive, BAZ2B block inconclusive, PI5P4Ka inh inactive, G9a block 50µM, JMJD2A Tudor inh inactive and HP1b binding inh inactive.
For O=c1[nH]c(/C=C\c2cccs2)nc(O)c1[N+](=O)[O-] the results were L3MBTL1 block inconclusive, BAZ2B block inactive, PI5P4Ka inh -66, G9a block inconclusive, JMJD2A Tudor inh inconclusive and HP1b binding inh inactive.
COc1ccc(CNC(=O)Cc2cccs2)cc1OC was read as BAZ2B block inactive, PI5P4Ka inh inactive, G9a block inactive, JMJD2A Tudor inh inactive and HP1b binding inh inactive.
CCOC1CCCC(n2cnc3c(=S)nc[nH]c32)O1 (centres undefined) was read as PI5P4Ka inh inactive, JMJD2A Tudor inh 17.8µM and HP1b binding inh inconclusive.
Cc1cc(NCCCCCCCNc2cc(C)nc3cc([N+](=O)[O-])ccc23)c2ccc([N+](=O)[O-])cc2n1 was read as PI5P4Ka inh -61, JMJD2A Tudor inh 56µM and HP1b binding inh 71µM.
For Cc1cccc(N2CCN(C(=O)C3CCN(S(=O)(=O)c4ccc5c(c4)oc(=O)n5C)CC3)CC2)c1C the results were BAZ2B block inactive, G9a block inactive, JMJD2A Tudor inh inactive and HP1b binding inh inactive.
COc1ccc(CN2C(=O)N(c3ccc(C)cc3)C(=O)C2CC(=O)Nc2ccccc2)cc1OC (centres undefined) was read as BAZ2B block inactive, G9a block inactive, JMJD2A Tudor inh inactive and HP1b binding inh inactive.
CCOC(=O)Nc1sc(C)c(C)c1C(=O)OCC was read as L3MBTL1 block inactive, BAZ2B block inactive, PI5P4Ka inh inactive, G9a block inactive, JMJD2A Tudor inh inactive and HP1b binding inh inactive.
`O=C(NCCC(=O)N1CCN(c2ccccc2O)CC1)c1ccc(Cl)cc1` gave L3MBTL1 block inactive, BAZ2B block inactive, PI5P4Ka inh inactive, G9a block 50µM, JMJD2A Tudor inh inactive and HP1b binding inh inactive.
For COc1cc(C2NC(C(=O)O)CS2)ccc1OCc1ccccc1C#N (centres undefined) the results were L3MBTL1 block inactive[11.4 µM], BAZ2B block inactive and G9a block 20µM.
Screening OC1CCN(Cc2ccc(OCc3ccccc3)cc2)CC1 returned L3MBTL1 block inactive[2.29 µM], BAZ2B block inactive, PI5P4Ka inh inactive, G9a block inactive[0.501 µM], JMJD2A Tudor inh inactive and HP1b binding inh inactive.
`CCCOc1ccc(C(=O)N(Cc2ccccc2Cl)C2CCS(=O)(=O)C2)cc1` (centres undefined) gave BAZ2B block inactive, G9a block inactive, JMJD2A Tudor inh inactive and HP1b binding inh inactive.
CCOC(=O)c1c(-c2cccs2)csc1NC(=O)c1ccco1 was read as L3MBTL1 block inactive, BAZ2B block inactive, PI5P4Ka inh inactive, G9a block inactive, JMJD2A Tudor inh inactive and HP1b binding inh inactive.
`CCOc1ccccc1OCCC(=O)OCC(=O)Nc1c(C)nn(-c2ccccc2)c1C` gave L3MBTL1 block inactive, BAZ2B block inactive, PI5P4Ka inh inactive, G9a block 56µM, JMJD2A Tudor inh inactive and HP1b binding inh inactive.
Cc1ccc(-n2nc(C(=O)NCc3ccc(F)cc3Cl)c3c4ccccc4n(C)c3c2=O)cc1 was read as G9a block inactive, JMJD2A Tudor inh inactive and HP1b binding inh inactive.
Screening O=C(NCc1cccc(Br)c1)c1ccc(NC(=O)N2CCCCc3ccccc32)cc1 returned BAZ2B block inactive, G9a block inactive, JMJD2A Tudor inh inactive and HP1b binding inh inactive.
For Cc1ccc(N=Nc2c(C)[nH]n(C(N)=S)c2=O)cc1C the results were L3MBTL1 block inactive, BAZ2B block inactive, PI5P4Ka inh inactive, G9a block inactive, JMJD2A Tudor inh inactive and HP1b binding inh inactive.
`CN1/C(=C\C(=O)Nc2ccc(F)cc2)C(C)(C)c2ccccc21` gave L3MBTL1 block inactive, BAZ2B block inconclusive, PI5P4Ka inh inactive, G9a block 44.7µM, JMJD2A Tudor inh inactive and HP1b binding inh inactive.
Screening Cc1nn(-c2nnc(C)c(=O)[nH]2)c(C)c1SCC(=O)Nc1ccc(F)cc1 returned L3MBTL1 block inactive, BAZ2B block 50µM, PI5P4Ka inh inactive, G9a block inconclusive, JMJD2A Tudor inh 32µM and HP1b binding inh inactive.
C[C@H](O)CN(C)C was read as G9a block inactive[12.7 µM].
Cn1c(N)c(C(=O)COC(=O)C2Cc3ccccc3CN2S(C)(=O)=O)c(=O)n(C)c1=O (centres undefined) was read as PI5P4Ka inh -61.
Screening CC(C)(C)c1ccc(/C=N/Nc2nncn2N)cc1 returned L3MBTL1 block inactive, BAZ2B block inactive, PI5P4Ka inh inactive, G9a block 40µM, JMJD2A Tudor inh inactive and HP1b binding inh inactive.
